PubChem BioAssay AID588342 (National Center for Advancing Translational Sciences (NCATS), 2011)
Out of some 360,000 compounds screened, about 25,000 (6.9%) were called active. Not shown: some 9% with an inconclusive outcome. The sample as a whole holds a higher share of actives than the screen did. A number with no mark means an inactive call. Calls come from the whole dose curve; as a rule, active = well fitted inhibition curve with a large enough effect; inconclusive = small, poorly fitted or top-dose-only effect; inactive = flat fitted curve, though single readings scatter.

Biological target: Luciferin 4-monooxygenase (Photinus pyralis) (UniProt P08659)
Assay: qHTS profiling assay for firefly luciferase inhibitor/activator using purifed enzyme and Km concentrations of substrates (counterscreen for miR-21 project); note: nearly all actives have a fitted effect of over 55% in size;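 for activity change, negative = inhibition: plate controls were vehicle for no effect and reference inhibitor for full effect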
Conditions: purified FLuc, luminescence inhibition; series mostly up to 57.5 µM; activity change, negative = inhibition: at the top concentration
Method in brief: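 Biochemical qHTS of compounds, final roughly 60 µM downward over six points, against 10 nM purified firefly luciferase using Km concentrations of substrates (10 uM D-luciferin, 10 uM ATP) in Tris acetate pH 7.5 buffer; luminescence output.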
Potency is the fitted concentration of half-maximal effect.

Sequence of Luciferin 4-monooxygenase (Photinus pyralis) (P08659 whole entry, looked up): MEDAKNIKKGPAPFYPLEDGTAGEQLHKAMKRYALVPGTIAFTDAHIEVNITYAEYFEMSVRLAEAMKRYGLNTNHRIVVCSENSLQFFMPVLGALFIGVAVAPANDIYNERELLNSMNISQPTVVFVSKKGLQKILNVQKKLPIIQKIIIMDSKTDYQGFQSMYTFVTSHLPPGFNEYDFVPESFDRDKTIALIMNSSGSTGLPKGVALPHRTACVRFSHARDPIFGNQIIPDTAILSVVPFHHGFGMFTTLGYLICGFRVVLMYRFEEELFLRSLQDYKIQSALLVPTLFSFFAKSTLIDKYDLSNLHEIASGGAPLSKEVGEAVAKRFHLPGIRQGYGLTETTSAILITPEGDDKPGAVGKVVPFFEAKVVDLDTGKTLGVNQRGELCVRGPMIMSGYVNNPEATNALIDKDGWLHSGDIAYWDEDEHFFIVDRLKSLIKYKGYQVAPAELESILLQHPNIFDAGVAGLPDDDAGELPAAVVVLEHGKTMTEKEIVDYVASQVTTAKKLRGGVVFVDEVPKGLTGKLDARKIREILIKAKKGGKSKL

CCOc1ccc2[nH]c(C(=O)N/N=C/c3cccc(OC)c3OC)cc2c1 was tested, and the Potency was 15.1 µM (active).
COc1cc2cc(C(=O)N/N=C/c3cccc(OC)c3OC)[nH]c2cc1OC was tested, and the Potency was 16.9 µM (active).
C/C(=N\NC(=O)c1ccccc1F)c1ccccn1 was tested, and the Potency was 2.39 µM (active).
For N#C/C=C1\Sc2ccccc2C(=O)N1CC(=O)N1CCN(S(=O)(=O)c2ccccc2)CC1, the Potency was 9.53 µM (active).
With CN1C(=O)/C(=C\c2ccc(-c3ccccc3)o2)SC1=S the Potency was 2.39 µM (active).
COc1ccc(-n2nc(C(=O)NCC(=O)N3CCN(c4ccccc4OC)CC3)c3ccccc3c2=O)c(OC)c1 was tested, and the Potency was 1.69 µM (active).
In the case of COc1ccc(-n2nc(C(=O)NCC(=O)N3CCCCCC3)c3ccccc3c2=O)cc1Cl, the Potency is reported as 3.38 µM (active).
COc1ccc(-n2nc(C(=O)NCC(=O)N3CCC(C(N)=O)CC3)c3ccccc3c2=O)cc1OC was tested, and the Potency was 12 µM (active).
With COc1ccccc1OCc1nc2ccccc2s1 the Potency was 0.601 µM (active).
O=C1/C(=C/c2cccs2)CCC1C1CCCC1 (stereo not given) was tested, and the Potency was 3.38 µM (active).
O=C1/C(=C/c2cccs2)CCc2ccccc21 was tested, and the Potency was 0.757 µM (active).

In order of falling “activity change, negative = inhibition” value:
1. O=C(NCC1CCCO1)c1ccc(S(=O)(=O)Nc2ccc(F)cc2)cc1 (stereo not given)  10.4%
2. C/C(=N\NC(=O)Cc1ccc(Cl)cc1)c1ccccn1  5.25%
3. CCOC(=O)c1ccc2c(c1)N(Cc1cccc(OC)c1)C(=O)c1ccccc1S2(=O)=O  4.9%
4. COc1ccccc1NC(=O)CSC1=Nc2ccccc2C2=NC(CC(=O)NCc3cccs3)C(=O)N12 (stereo not given)  4.48%
5. O=S(=O)(c1cccs1)N1CCc2ccccc2C1  2.65%
6. COc1ccccc1-c1cc(C(F)(F)F)nc(S(=O)(=O)CCCC(=O)Nc2cc(C)ccc2O)n1  2.47%
7. COc1ccc(-n2nc(C(=O)NCC(=O)Nc3cccc(C)n3)c3ccccc3c2=O)cc1  2.32%
8. O=C(O)C(c1ccccc1)N1C(=O)/C(=C\c2ccc(-c3cccc(Cl)c3)o2)SC1=S (stereo not given)  2.28%
9. O=C(CN1CCCSc2ccccc21)N1CCN(S(=O)(=O)c2ccccc2)CC1  1.35%
10. Cc1[nH]c2ccccc2c1C(=O)C(C)Sc1nnc(C2CC2)o1 (stereo not given)  1.18%
11. COc1ccc(-c2nc3ccccc3s2)cc1NC(=O)COc1ccccc1C  0.496%
12. O=C(COC(=O)/C=C/c1cccs1)NC1CCCCC1  0.481%
13. COc1cccc(/C=N/NC(=O)CNC(=O)c2ccc(S(=O)(=O)N3CCOCC3)cc2)c1OC  0.36%
14. CC(NC(=O)c1ccc(S(=O)(=O)Nc2ccccc2)cc1)c1ccc(S(N)(=O)=O)cc1 (stereo not given)  0.247%
15. CCC1C/C(=C/c2cccs2)C(=O)/C(=C/c2cccs2)C1 (stereo not given)  -0.238%
16. O=S(=O)(NCc1ccccc1Cl)c1cnc[nH]1  -0.378%
17. COc1cccc(NC(=O)c2nn(-c3ccc(OC)cc3OC)c(=O)c3ccccc23)c1  -0.385%
18. C/C(CC(=O)Nc1ccc(N(C)C)cc1)=N\NC(=O)c1ccccc1F  -0.398%
19. COCCCNC(=O)CNC(=O)c1nn(-c2ccc(OC)cc2)c(=O)c2ccccc12  -0.501%
20. Cc1cn(C)c(CC(=O)NCc2ccccc2)c1C(=O)O  -0.767%
21. COc1cc(/C=N/NC(=O)Cc2ccccc2)cc(OC)c1OC  -1.02%
22. CCCSc1ncc(Cl)c(C(=O)Nc2c(C(=O)Nc3ccccc3)oc3ccccc23)n1  -1.02%
23. O=C(CN1CCCSc2ccccc21)N1CCN(S(=O)(=O)c2cccc(F)c2)CC1  -1.34%
24. COc1ccc(-n2nc(C(=O)NCCc3ccc(Cl)cc3)c3c4ccccc4n(C)c3c2=O)cc1Cl  -1.63%
25. O=C(CSc1oc(-c2ccc(F)cc2)nc1S(=O)(=O)c1ccc(Br)cc1)NC1CCCCC1  -1.9%
26. COc1ccc(-n2nc(C(=O)Nc3cc(OC)c(OC)c(OC)c3)c3ccccc3c2=O)c(OC)c1  -2.72%
27. COC(=O)C1[C@H]2SC(C)(C)C(C(=O)OC)N2C(=O)N1Cc1nc2ccccc2s1 (stereo not given in full)  -2.91%
28. CN=C1S/C(=C\c2ccc(Sc3ccc(Cl)cc3)o2)C(=O)N1C  -3.48%
29. CC(=O)N1CCCc2cc(S(=O)(=O)N3CCC(C(=O)NC4CCCCC4)CC3)ccc21  -3.81%
30. O=C(CCC1N=C2c3ccccc3N=C(SCc3ccccc3F)N2C1=O)NCCc1ccccc1 (stereo not given)  -5%
31. COc1ccc(/C=N/NC(=O)C2CC2)c(OC)c1OC  -6.25%
32. CC1=C(C(=O)OCC(C)C)C(c2ccc(OCc3ccccc3)cc2)N2C(=O)CCSC2=N1 (stereo not given)  -7.41%
33. O=C1/C(=C/c2cccs2)SC(=S)N1C1CCS(=O)(=O)C1 (stereo not given)  -10.5%
34. COc1cccc(OCc2cc(/C=N/NC(=O)c3nc(Cl)c(Cl)c(N)c3Cl)ccc2OC)c1  -11.1%
35. COc1ccc(CC(=O)NCC(=O)N/N=C/c2cc(Br)ccc2OC)cc1  -11.2%
36. Cc1cc(O)c(C(c2ccccc2)N2CCN(c3ccccc3F)CC2)c(=O)n1Cc1ccco1 (stereo not given)  -13.9%
37. CCOC(=O)CNC(=O)c1nn(-c2cccc(OC)c2)c(=O)c2ccccc12  -18.1%
38. CCOc1ccccc1/C=N/NC(=O)CNC(=O)COc1ccccc1  -20%
39. Cc1cccc(C(=O)N2CCc3cc(CNC(=O)Cc4ccc(F)cc4)ccc32)c1  -24%
